We go through 107 sequences from PubChem BioAssay AID1508600 (Functional Genomics Laboratory (NCATS/FGL), 2020).

Hit rate of the full screen: of about 53,000 sequences, about 3,700 (7%) were called active. Shown is part of a subset that was picked to be rich in actives. A number with no mark means an inactive call.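 The calls were made as follows: active = gene knockdowns whose robust z-score for IL-1 alpha signal is at least 2 or at most -2, so actives lie on both sides; inactive = the rest.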

A short description of the test: Components of the Cytosolic LPS Sensing Pathway: Gene Identification via Genome-wide siRNA Screen.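 Also: robust z of the log signal after scaling to non-targeting control siRNA wells of the plate.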 The conditions noted are these: RAW264.7 macrophages, IL-1a HTRF, actives lie on both sides, screened at 100 nM (by protocol), cells primed 5 h with Pam3CSK4 first. The method in brief:
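Supernatant IL-1a by HTRF from RAW264.7 cells primed with Pam3CSK4 (5 hours) and transfected with LipidA (24 hour) after 48h siRNA knockdown at 100 nM; cell viability checked with CellTiter-Glo.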
As for CCAGAUACCCAUAAUAUCUTT against Mbnl1, the z-score is -0.604.

For GCUAAGGACUCAGCAAAACTT against Coq5, the z-score is 0.733.

On to GGACUGAAGUCCUUGACACTT against Lgi3, for which the z-score is -1.46.

Consider GCAUUUCGCCUCUUUCAUATT against Elac1, for which the z-score is -0.405.

In the case of GGCCAUCCAUUGAAGACAUTT against Stk-ps2, the z-score was 1.05.

GACAGAGGAAUUUGUCUCCTT against Olfr1120: the z-score is 2.1 (active).

For the sequence GGUAUACAGGAUGUUAAGGTT against Pdlim4, the z-score is 0.889.

GGCCUACGUGCUAAACAUCTT against Atp1b1: the z-score is 1.77.

In the case of CCUCCUUUUUUCUCUGUCUTT against Ugt1a9, the z-score is -2.79 (active).

Take GCGACUGACACUAACAGAATT against Poc1a: the z-score was -0.261.

Consider GGCCUCACAGUGCUUUCUCTT against Olfr1232, for which the z-score was 0.0779.

For the sequence CCUGUAUUUUACGAUCUUUTT against Best1, the z-score is 0.103.

Turning to CCCAAGAAUUGGAUUCCAGTT against Lta, the z-score was -0.528.

For GGAAAGAGUGUGCAAACUCTT against Ly6d, the z-score is 0.0731.

Regarding CCGUCCCUAUGAAAUCAGCTT against Lrat, the z-score was 2.28 (active).

Consider GGACCUUUCUCAACUACUATT against Edem2, for which the z-score was -0.706.

Turning to GGGUUUUUUUUUUCCUUCCTT against Hsd17b1, the z-score was -0.0306.

For the sequence GGAUGUUCAACCUAAACGATT against Ferd3l, the z-score is -0.347.

Consider GCUCUUGGUCCGUCUUCAGTT against 6030452D12Rik, for which the z-score was -1.76.

In the case of GCGAGCUAUUCUUCCUUGUTT against Eif4a1, the z-score was -2.13 (active).

As to CCAAGAGAUUGCUAAUUGCTT against Runx1t1, the z-score was -0.695.

Turning to GGGAUUGCAUGGUUAAACUTT against Nfam1, the z-score is -0.901.

As to GCUACCUCAACAUGGAUGCTT against Pcca, the z-score is 1.16.

Take GGAGCCCAGGAAGAUGACATT against Cyp2c54: the z-score is -3.15 (active).

GGAAUGCAGCCAUCCUAUCTT against Mia: the z-score is 0.0985.

On to GCAUUAUACCUGUCAAGUUTT against Klk1b1, for which the z-score is 0.608.

Turning to CGCCAGAGUGCAUAGUCUUTT against Mindy2, the z-score was 1.94.

As for GGCUCAUCCCAAUGCUAUATT against Sdc3, the z-score was 0.304.

Regarding GGCACUUUCCCUAUAUUGUTT against Col26a1, the z-score is -1.57.

Turning to “CCAAGUUGGCAUACUAUUCTT against Pank4”, the z-score is -0.126.

Take GGACAACAAAGGGAGAUUCTT against Kctd12b: the z-score is 1.43.

For the sequence GGUUCUUGGUGAUGAUGAGTT against Pds5a, the z-score is -2.6 (active).

With CGUGUAGCAAUGAGAUAUUTT against Trpc5, the z-score was 0.162.

Take GGCCAAAAGGUUGAGCAGUTT against Nsun2: the z-score was 0.311.

Regarding GGUUAAGCAGAAAUUAAGATT against Supt20, the z-score is -0.551.

Consider GCUCUGUCUUCAGGUCAUUTT against Olfr1040, for which the z-score is -0.0484.

Take GGUACGGUGUUUUGGAUACTT against Fam174a: the z-score is 0.00664.

As to GGCUUUAGGUAGUAGUCUCTT against Kansl2, the z-score is -2.9 (active).

As for GGUGGAGAAGAAAUCUAAGTT against Eif4g1, the z-score is -0.344.

With GCGAGGAAAGAGCACUGUATT against Fam107a, the z-score was -0.103.

As to CCGAAAAUGUGGUAAAGUATT against Smg1, the z-score was 0.948.

As to GGUUUUGUUAUGGUAAGUCTT against Vdr, the z-score was -0.573.

Consider CCUCAUUGAGUUUUGAAGATT against Dtd2, for which the z-score was -0.329.

As to GUGAAGGCCCAUGGCAAGATT against Hbb-b1, the z-score was -0.235.

As to GCGUGGUGUAUUUGAAUCATT against Ch25h, the z-score is 2.31 (active).

On to “GGAGCAGAUACCCUAGCCUTT against Mtx1”, for which the z-score is 0.698.

As to GCUCCUGAACUAAUACAAGTT against Melk, the z-score is 5 (active).

On to CCGAGAGGUUUAAGGUCUCTT against Nsg1, for which the z-score is 1.18.

Consider GCAAAACCAAGUGAAUGUGTT against Plac1, for which the z-score was -0.774.

As to GGCUUUACUACUCAACCAUTT against Gjb3, the z-score is -0.388.

Regarding CCACAGGGACAACAAACUATT against Arid3b, the z-score was 0.0513.

Regarding GGAGUUACCUUUCGAUAGGTT against Exoc5, the z-score is 0.648.

With CGUUCUAUGGAAACUGGAGTT against Acot1, the z-score is 2.42 (active).

For the sequence GGUUCUUCCCACAGAAGACTT against Pggt1b, the z-score was 0.176.

As to CGUGGGCUCUGUUGACAUUTT against Olfr492, the z-score is 0.869.

For the sequence GGAAUCUUUAGACCAUCUCTT against Myh1, the z-score was 5.3 (active).

As to GGAAUCUUCCAGAACUAAATT against Rufy1, the z-score was 0.912.

With GGAAGAGGCCAGCUAUAACTT against Dcaf1, the z-score is -2.51 (active).

GGACAUUGUCACAUCAUUCTT against Slc2a6: the z-score is 1.64.

Turning to GGAGGAAAGACGAAUCAACTT against Clcn7, the z-score was 1.44.

Regarding GGUCCUUCAACGGAAGGGATT against Tagap, the z-score is 0.196.

For GGCUAAAUUCUACUUGAUATT against Ppfibp1, the z-score is -1.89.

As for CCAAGCAUUAUGAGAUGCUTT against Sec23b, the z-score was 0.749.

With GGAUUUGAUUCCGCCAACGTT against Pon2, the z-score is -2.03 (active).

Regarding GGCCAUGGUGGCGUGUUAUTT against Egln2, the z-score is -0.524.

Turning to GGUACUGUCGGUAUCCCACTT against Gcc1, the z-score was -1.62.

Take GCUGUCUCUACGUUGGAGATT against Adamts2: the z-score was 0.145.

Turning to GGAACUCCAACAGGACUUUTT against Slc26a9, the z-score is -0.565.

With GCAGAUAAGAGUUCAAAUCTT against Oxa1l, the z-score is -0.499.

Turning to GGUGUUUUCUGUGCUGUGATT against Klhdc3, the z-score is -1.55.

“CCCAUCCAAGAUUUGAUUUTT against 2310002L09Rik”: the z-score is 1.89.

For GUUCCGACUGAACUUGUAUTT against Psmb3, the z-score was -2.55 (active).

Take “GGGUUCAGAGGUCAUCAACTT against Lin37”: the z-score was -1.95.

Take GCCACUUAAUGUCACUUUATT against Bag2: the z-score was 0.652.

Regarding GCAAAUUAGGCUCUUAUCCTT against 4930402H24Rik, the z-score is -0.333.

Take GGAAACAUUAGAAUCUUGUTT against Lin52: the z-score was -2.23 (active).

As to CCAGCUGUGUAACACUACCTT against Gfi1, the z-score was 1.08.

For the sequence GGCAAAAGCACUGAAGAGATT against Ar, the z-score is -0.63.

On to GGAGGAAAAGGCUUUUCGATT against Ccdc70, for which the z-score was 1.04.

Regarding CCUGGUGCUAUGGACUAAATT against Tectb, the z-score is -1.15.

As to GGUUGUCUUCAACACCAAATT against Lgals7, the z-score was -0.147.

Regarding GGUUGUCUUGACACCCUACTT against Tnfrsf1b, the z-score is -2.21 (active).

For GGGAUCAAUGGCUACCUGUTT against Slc7a10, the z-score is -0.0112.

Turning to CGAUGGUCGAAGGAUUGUCTT against Tnfsf4, the z-score was -0.837.

Consider AGAAUCUUUAAAGGAAGUCTT against Olfr325, for which the z-score is 0.229.

For the sequence GGACAAUCCGAACAUCAAATT against Sval1, the z-score was -0.403.

Regarding GCACAAUUGGAAUUGUACATT against Ubqln2, the z-score is -2.18 (active).

For the sequence GGAUUUCAACAGACAGGUGTT against Paip2b, the z-score is 0.877.

Consider CCAACCACAGGAUCAGAUGTT against Prrg4, for which the z-score was 0.556.

For the sequence GCCAUAUCAACCGUAUUGGTT against Lzts3, the z-score was -2.58 (active).

Take GGAUAUUGCCAGUAAUUAATT against Kif21a: the z-score was 0.212.

For GGCCUGUUUUGAAGUAGAATT against B630019K06Rik, the z-score is 0.352.

In the case of CGCCAAACAGGCUAGAUCUTT against Ephb2, the z-score was -0.101.

GGACUCCCUGGAUUUCAGATT against Rapgef3: the z-score was -1.34.

Regarding GGUGACCAGCUCCAUUUCUTT against Ccn5, the z-score is 2.61 (active).

On to GGUAUGUCCUCUGGUCAAUTT against Bpifa1, for which the z-score was 0.282.

Consider “GGCCAAGACACCCUUGUUUTT against Zfp524”, for which the z-score was -0.376.

Regarding GGCACCUCUGCUUUUAAAGTT against Mrm2, the z-score was 0.926.

GGUUACCACACUAUGUUACTT against Tbc1d2b: the z-score is 0.454.

For the sequence GGGAUAAGUACUCUGCUAATT against Sorcs3, the z-score was -0.146.

Turning to GGCACACACAUCAAAAGGATT against A530021J07Rik, the z-score was -2.63 (active).

As to GGGUCAGCCAAAGGAAAAUTT against Nlrc3, the z-score is -0.193.

GCCAUUAAAGGUAACACUGTT against Tmbim7: the z-score was 0.0423.

As for GGAGUAUCGUUUAUUCAUUTT against Slc2a2, the z-score is 0.161.

For GGAUACUCCUCUGAGUAGUTT against Mtmr11, the z-score was -0.469.

Consider UUGACUCACCUUCCGAGGUTT against Lce1a1, for which the z-score is 0.0827.

On to GGUCCGAAAGGCAGCUAUATT against Fcer1g, for which the z-score is -2.17 (active).
